Results reported in PubChem BioAssay AID720517 (National Center for Advancing Translational Sciences (NCATS), 2013).
Inconclusive results are not listed. Values without a mark were called inactive. Calls follow the shape of the dose curve; as a rule, active = well fitted activation curve with a large enough effect; inconclusive = small, poorly fitted or top-dose-only effect; inactive = flat fitted curve, though single readings scatter.

Experiment: qHTS for Inhibitors of Cell Surface uPA Generation: FP59 Counterscreen for Cherry-picked Compounds; also: 0% is about no effect
Conditions: FP59 anthrax toxin cytotoxicity counterscreen, cells; series mostly up to 115 µM; activity (protection from FP59): at the top concentration

Compound	activity (protection from FP59)
Cc1ccccc1C(=O)Nc1ccccc1N1CCCCC1	-0.905%
CCn1nc(NS(=O)(=O)c2ccccc2)c2cc3cc(C)ccc3nc21	-1.52%
O=C(CCCC(=O)N(c1cccc(F)c1)C(C(=O)NC1CCCC1)c1ccc(O)cc1)Nc1ccccn1 (configuration not stated)	-1.23%
Cc1cccc(Nc2ccc(NCc3ccccc3)nn2)c1	-1.23%
Cc1[nH]c2ccc(C(=O)OC(C)C(=O)NC3CCCCC3C)cc2c1C (configuration not stated)	-0.383%
CCCCCOC(=O)C1=C(C)NC(=O)NC1c1ccccc1 (configuration not stated)	-0.939%
COc1cccc(C(=O)NCC(c2ccco2)N2CCc3ccccc3C2)c1 (configuration not stated)	-1.3%
CC(=O)Oc1ccccc1C(=O)Nc1ccccc1C(=O)N1CCCC1	-1.41%
Cc1[nH]c2ccccc2c1C(=O)C(C)OC(=O)c1ccccc1NCCO (configuration not stated)	0.319%
C[C@H](O)[C@@H]1C(=O)N2CCc3ccc(-c4cccc(F)c4)cc3[C@@H]2C[C@@H]1N(C)C(=O)C(C)(C)C	2.82%
CCC(NC(=O)Cc1c(C)c2c(cc(C)c3c(C)c(C)oc32)oc1=O)C(=O)O (configuration not stated)	-1.44%
Cc1ccc2cccc(OCCCOc3ccccc3CO)c2n1	-1.48%
CCN(CC)c1c([N+](=O)[O-])c(=O)sc2ccccc12	-1.13%
CCC(C)C(NC(=O)c1ccccc1)C(=O)Nc1ccc(S(=O)(=O)Nc2cc(C)nc(C)n2)cc1 (configuration not stated)	-1.41%
CC(C)NC(=O)NC(=O)CN1C(=O)NC(Cc2c[nH]c3ccccc23)C1=O (configuration not stated)	-1.2%
Cc1ccc(S(=O)(=O)N2CCN(C(=O)c3n[nH]c(=O)c4ccccc34)CC2)cc1	-1.23%
CCOC(=O)c1c(NC(=O)CC2SC(N)=NC2=O)sc2c1CCC(C)C2 (configuration not stated)	0.548%
